From PubChem
Sampled rows, rich in hits. Any-hit rate of the full collection: about 4.3%.
Wnt bcat act: Wnt/beta-catenin pathway activators, primary screen, cell-based, plate reader, single point; Wnt/beta-catenin reporter cell assay, activator; activation, % at 9.35 µM; 300,000 tested, 1.2% active; AID 743398, 2014; in the data active = activation above about 30%, passing the limit was not always enough; inconclusive = no clear call, values can overlap the other calls;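 note: 0% = neutral control wells and 100% = positive control wells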
AF4-AF9 inh: inhibitors of AF4 peptide binding to AF9, primary screen, biochemical, AlphaScreen, biotin-AF4 peptide, FLAG-AF9, single point. 350,000 tested, 0.47% active. AID 651704, 2012. Protein AF-9 (Homo sapiens), P42568. inhibition, % at 10 µM;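 active = every replicate reaching a set inhibition limit, whatever the replicate mean, cut at about 25% in these data; inconclusive = mean inhibition reaches that limit but some replicates miss it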;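 note: 0% = plate neutral control median and 100% = total signal loss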
FGF22 binding: binders of human FGF22 protein, primary screen, FGF22 synaptogenesis inhibitor project, biophysical, thermal shift, single point. Fibroblast growth factor 22 (Homo sapiens), Q9HCT0. activity (Tm shift, normalised), % at 9.99 µM. 340,000 tested, 1.5% active. AID 651658, 2012. recombinant FGF22 thermal shift, SYPRO orange fluorescence; percent of sucrose octasulfate shift, DMSO zero;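 active = mean Tm shift, scaled 0 neutral to 100 positive control, at about 1.3% or above, every replicate too, limit read from the data; inconclusive = no clear call, values can overlap the other calls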
Target sequence (Q9HCT0 whole entry, looked up): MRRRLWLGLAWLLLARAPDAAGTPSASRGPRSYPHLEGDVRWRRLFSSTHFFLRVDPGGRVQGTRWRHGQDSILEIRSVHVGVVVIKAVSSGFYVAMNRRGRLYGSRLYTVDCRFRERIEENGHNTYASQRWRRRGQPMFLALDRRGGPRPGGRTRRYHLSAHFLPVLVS
esBAF inh: Bmi1 luciferase reporter increase in mESCs, primary screen, esBAF inhibitor project, mouse ES cells, Bmi1 luciferase knock-in, single point; 24 h; 100% = twice the neutral-well signal; 350,000 tested, 2% active; AID 602393, 2012; reporter increase, % at 12.5 µM; in the data active = activation above about 40%; inconclusive = no clear call, values can overlap the other calls;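 note: 0% = median of the plate's neutral control wells and 100% = double that signal; a rise in the Bmi1 reporter signal indicates esBAF inhibition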
SMARCA2 act: SMARCA2 (BRM) function activators, primary screen, cell-based, luminescence, high throughput | MG213 cells, MMTV-luciferase reporter, dexamethasone, overnight | activation, % at 9.1 µM | 370,000 tested, 1% active; in the data active = activation above about 7.8%;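 note: 0% = vehicle wells and 100% = reference activator wells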
MITF act: activators of MITF-driven TRPM1 promoter reporter, primary screen, cell-based, SK-MEL-5, luciferase, single point | SK-MEL-5 TRPM1-promoter luciferase, 24 h; % of positive control, neutral wells = 0 | activation, % at 12.5 µM | 300,000 tested, 0.75% active;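 active = mean activation of at least 80% with every replicate also reaching 80%; inconclusive = mean reaches 80% but some replicate falls short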;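 note: 0% = neutral control wells and 100% = parthenolide positive control wells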
* marks the source's active call; other numbers are inactive results.

What do the screens show for `C[C@@H]1CCCCO[C@H](CN(C)C(=O)Nc2cccc3ccccc23)[C@H](C)CN([C@@H](C)CO)C(=O)c2cc(NS(C)(=O)=O)ccc2O1`?
AF4-AF9 inh: 2; FGF22 binding: -1; esBAF inh: 0

What do the screens show for `Cc1ccc(/C(N)=N/OC(=O)c2ccc3c(c2)OCO3)cc1`?
Wnt bcat act: 22; AF4-AF9 inh: -8; FGF22 binding: 0; SMARCA2 act: 2; MITF act: 72

Results for Cc1cc(C(=O)COC(=O)Cc2c(F)cccc2Cl)c(C)n1C ?
Wnt bcat act: 11; AF4-AF9 inh: -2; FGF22 binding: 0; esBAF inh: 78*; SMARCA2 act: 5

What do the screens show for `N#C[C@@H]1[C@H](c2ccccc2-c2ccccc2)[C@H](CO)N1C(=O)NC1CCCCC1`?
AF4-AF9 inh: 0

How did Nc1nc(-c2cc3ccccc3o2)cs1 do in these assays?
Wnt bcat act: 56*; AF4-AF9 inh: -10; FGF22 binding: 0; esBAF inh: inconclusive; SMARCA2 act: 3; MITF act: 102*

What do the screens show for `COc1cccc(-n2nc(C(N)=O)c(O)cc2=O)c1`?
Wnt bcat act: 0; AF4-AF9 inh: 1; FGF22 binding: 43*; esBAF inh: 0; SMARCA2 act: 1; MITF act: -5

What do the screens show for `Cc1ccc(CNC(=O)CCCC(=O)Nc2cc(C)on2)cc1`?
Wnt bcat act: 0; AF4-AF9 inh: -6; FGF22 binding: 43*; esBAF inh: 4; SMARCA2 act: -5; MITF act: -1

What do the screens show for `COc1ccc(/C=C2\NC(=S)N(CC3CCCO3)C2=O)c(OC)c1C` (stereo unspecified)?
esBAF inh: 12; SMARCA2 act: 1; MITF act: -13

Results for N#CC(C#N)=c1ccc2c(c1)N1C3=C(CCCC3)CC3CCCCC31N=2 (stereo unspecified) ?
esBAF inh: -30; SMARCA2 act: -1; MITF act: -36

What do the screens show for `CCOc1c2ccc(C(=O)N[C@H](C)C3CCCCC3)cc2nn1CCOC`?
Wnt bcat act: -4; AF4-AF9 inh: 1; FGF22 binding: 44*; esBAF inh: 2; SMARCA2 act: 0; MITF act: 10

What do the screens show for `CCCn1c(SCC(=O)NC(=O)NC(C)(C)C)n[nH]c1=O`?
Wnt bcat act: -2; AF4-AF9 inh: 1; FGF22 binding: 43*; SMARCA2 act: 6; MITF act: -1

How did O=C(C[C@H]1C[C@H]2c3cc(NC(=O)NC4CCCC4)ccc3O[C@H]2[C@H](CO)O1)NC1CCCC1 do in these assays?
AF4-AF9 inh: -1; FGF22 binding: 0; esBAF inh: 5

How did CCCCC(=O)Nc1ccc(C(=O)NCCc2ccc(S(N)(=O)=O)cc2)cc1 do in these assays?
AF4-AF9 inh: 0; FGF22 binding: 43*; esBAF inh: 1; SMARCA2 act: 6; MITF act: 4

Results for CN(C)/C=C/C(=O)c1ccccc1 ?
Wnt bcat act: 3; AF4-AF9 inh: -8; FGF22 binding: 1; SMARCA2 act: 1; MITF act: 14

What do the screens show for `COC(=O)c1ccc(NC(=O)C(=O)NCC2CCCO2)cc1` (stereo unspecified)?
Wnt bcat act: 14; AF4-AF9 inh: -6; FGF22 binding: 0; esBAF inh: 45*; SMARCA2 act: 2; MITF act: 14

How did O=C(N/N=C\c1ccccc1OCc1ccccc1)c1ccco1 do in these assays?
Wnt bcat act: 15; AF4-AF9 inh: 10; FGF22 binding: 43*; SMARCA2 act: -1; MITF act: 14

How did O=C(OCC(=O)N1CCC(Cc2ccccc2)CC1)c1ccccc1NCCO do in these assays?
Wnt bcat act: -4; AF4-AF9 inh: -4; FGF22 binding: 0; SMARCA2 act: 0; MITF act: 11

Results for O=C(c1ccc(-c2ccccc2Cl)o1)N1CCC1 ?
Wnt bcat act: 20; AF4-AF9 inh: -6; FGF22 binding: -1; esBAF inh: 84*; SMARCA2 act: 5; MITF act: inconclusive

How did CC(C)(C)c1ccc(OCc2ccc(C(=O)NCc3cccnc3)o2)cc1 do in these assays?
Wnt bcat act: 51*; AF4-AF9 inh: 3; FGF22 binding: 43; esBAF inh: inconclusive; SMARCA2 act: 4; MITF act: 59

What do the screens show for `COc1ccc(C2=Nc3ccccc3N(C(=O)c3cccnc3)C2C(=O)NC(C)(C)C)cc1` (stereo unspecified)?
Wnt bcat act: 8; AF4-AF9 inh: 3; FGF22 binding: 0; SMARCA2 act: 2

Results for c1cncc(-c2ccc3[nH]ccc3c2)c1 ?
Wnt bcat act: 4; AF4-AF9 inh: -10; FGF22 binding: 0; esBAF inh: 12; SMARCA2 act: 7; MITF act: 48

Results for Cc1cc(NC(=O)c2noc3c2CCCCC3)no1 ?
Wnt bcat act: 7; AF4-AF9 inh: 3; FGF22 binding: 0; esBAF inh: 11; MITF act: 70

What do the screens show for `COCCNC(=O)c1ccc2c(c1)NC(=O)CS2`?
SMARCA2 act: 1; MITF act: -1

What do the screens show for `COc1cccc(S(=O)(=O)Nc2ccc3c(c2)OC[C@@H](C)N(C(=O)Cc2cccnc2)C[C@H](C)[C@@H](OC)CN(C)C3=O)c1`?
esBAF inh: 3

How did COc1ccc(C(=O)Nc2cc(OC)c(Cl)cc2OC)cc1 do in these assays?
Wnt bcat act: 2; AF4-AF9 inh: -2; FGF22 binding: 0; SMARCA2 act: 2; MITF act: 9

Results for Cc1ccc(C(NC(=O)N2CCN(C)CC2)C(Cl)Cl)cc1F (stereo unspecified) ?
Wnt bcat act: -4; AF4-AF9 inh: -2; FGF22 binding: 44*; SMARCA2 act: -2; MITF act: -6

How did CCNC(=O)COc1ccc(F)cc1C(=O)c1cnn(-c2ccccc2)c1 do in these assays?
Wnt bcat act: 0; AF4-AF9 inh: -3; FGF22 binding: 0; esBAF inh: 3; SMARCA2 act: 0; MITF act: -11

Results for O=C(Nc1ccc2c(c1)[C@@H]1C[C@@H](CC(=O)N3CCOCC3)O[C@@H](CO)[C@@H]1O2)c1ccc2c(c1)OCO2 ?
FGF22 binding: 0; esBAF inh: 2

What do the screens show for `Cc1nn(-c2ccc(Br)cc2)c(=O)c2ccccc12`?
Wnt bcat act: 42*; AF4-AF9 inh: -3; FGF22 binding: 0; esBAF inh: 31; SMARCA2 act: 7; MITF act: 22

Results for O=C(c1ccc(-c2ccccc2Cl)o1)N1CCCC(C(F)(F)F)C1 (stereo unspecified) ?
Wnt bcat act: -3; AF4-AF9 inh: 1; FGF22 binding: 0; esBAF inh: 51*; SMARCA2 act: 5; MITF act: inconclusive
